SMILES strings stand for the structures. About 83,000 compounds went through this panel and 20% of them were active in at least one assay; those are over-represented in the sample as a whole.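 The endpoint reported here, percent growth, reads 100 for growth as untreated, 0 for no net growth and -100 for all cells dead.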 Unmarked numbers belong to inactive results. Activity calls are given as the source filed them. Rule for the calls: active = growth percent below 10; inactive = the rest.

Holding throughout (test): NCI-60 one-dose screen, 48 h (100 = growth as untreated, 0 = no growth, -100 = all killed)
The subject of one assay is NCI-H23 lung. The following applies: 10 µM unless noted.
The test system of another assay is NCI-H226 lung. As to conditions: 10 µM unless noted.
For a further assay, the system named is NCI-H322M lung. The following applies: 10 µM unless noted.
A further assay has as its system NCI-H460 lung. The following applies: 10 µM unless noted.
The test system of a further assay is HOP-92 NSCLC. As to conditions: 10 µM.
The next assay deals with NCI-H522 lung. As to conditions: 10 µM.
For a further assay, the system named is A549/ATCC NSCLC. As to conditions: 10 µM unless noted.
A further assay concerns 786-0 renal. As to conditions: 10 µM unless noted.
The next assay relates to COLO 205 colon. The following applies: 10 µM unless noted.
For a further assay, the system named is DU-145 prostate. The following applies: 10 µM unless noted.
In another assay the test system is K-562 leukemia. The following applies: 10 µM unless noted.
The subject of the next assay is MALME-3M melanoma. As to conditions: 10 µM unless noted.
The next assay relates to MDA-MB-231 breast. The following applies: 10 µM unless noted.
A further assay relates to SF-268 CNS. As to conditions: 10 µM unless noted.
The next assay has as its system SF-295 CNS. As to conditions: 10 µM unless noted.
Another assay relates to SF-539 CNS. The following applies: 10 µM unless noted.
The subject of a further assay is UACC-257 melanoma. As to conditions: 10 µM unless noted.
Another assay concerns M14 melanoma. As to conditions: 10 µM unless noted.
In the next assay the test system is RXF 393 renal. The following applies: 10 µM unless noted.

Turning to `CCCCCCCCc1ccc(CCC(N)(CO)CO)cc1`, the growth in the assay with NCI-H23 lung is 68.9%; with NCI-H226 lung, 94.3%; in the assay on NCI-H322M lung, 3.56% (active); in the assay on NCI-H460 lung, 0.54% (active); in the assay on HOP-92 NSCLC it was -5.83% (active); in the assay with NCI-H522 lung, -51.7% (active). The growth was 0.665% (active) in the assay with A549/ATCC NSCLC; -44.2% (active) in the assay with 786-0 renal; -87.5% (active) in the assay with COLO 205 colon; 3.12% (active) in the assay with DU-145 prostate; -25.2% (active) in the assay on K-562 leukemia; 26.2% in the assay with MALME-3M melanoma. In addition, the growth was -24.1% (active) in the assay with MDA-MB-231 breast; 20.3% in the assay with SF-268 CNS; 67.9% in the assay on SF-295 CNS; 17.3% in the assay on SF-539 CNS; 53.7% in the assay with UACC-257 melanoma; 50% with M14 melanoma.
`CC(C)OC(=O)Nn1cnc2ccccc21`: the growth is 98.4% with NCI-H23 lung; 106% in the assay with NCI-H226 lung; 122% with NCI-H322M lung; 114% in the assay with NCI-H460 lung; 95.6% with HOP-92 NSCLC; 103% in the assay with NCI-H522 lung. In addition, the growth in the assay with A549/ATCC NSCLC was 117%; in the assay with 786-0 renal, 96.7%; in the assay on COLO 205 colon, 130%; with DU-145 prostate, 103%; in the assay with K-562 leukemia, 96.7%; in the assay with MDA-MB-231 breast, 117%. The growth in the assay on RXF 393 renal is 108%; in the assay with SF-268 CNS, 120%; in the assay with SF-295 CNS, 103%; in the assay on SF-539 CNS, 95.2%; in the assay on UACC-257 melanoma it was 109%.
Take `CCOC(=O)C1=NN(c2ccccc2)C2=NC(=O)/C(=C\c3cn(-c4ccccc4)nc3-c3cc4ccccc4o3)C(=O)N12`: the growth was 95.4% in the assay with NCI-H23 lung; 84.7% in the assay on NCI-H226 lung; 89.6% in the assay on NCI-H322M lung; 97% with NCI-H460 lung; 63.5% with HOP-92 NSCLC; 89.5% in the assay on NCI-H522 lung. In addition, the growth with A549/ATCC NSCLC is 96.8%; in the assay with 786-0 renal, 99.9%; in the assay with COLO 205 colon it was 109%; with DU-145 prostate, 109%; in the assay with K-562 leukemia it was 74.9%; in the assay on MDA-MB-231 breast it was 78.7%. Moreover, the growth in the assay with RXF 393 renal is 124%; in the assay with SF-268 CNS, 105%; in the assay on SF-295 CNS, 108%; in the assay with SF-539 CNS, 114%; in the assay on UACC-257 melanoma it was 102%; with M14 melanoma, 101%.
Take `NNC(=S)N1N=C(c2cc3ccccc3o2)CC1c1c[nH]c2ccccc12` (centres undefined): the growth with NCI-H23 lung is 56.4%; in the assay with NCI-H226 lung it was 69.7%; with NCI-H322M lung, 39.6%; with NCI-H460 lung, 24.7%; with HOP-92 NSCLC it was 50.1%; in the assay on NCI-H522 lung it was 42.6%. The growth with A549/ATCC NSCLC is 48.4%; in the assay with 786-0 renal, 22%; in the assay on COLO 205 colon, 52.2%; with DU-145 prostate, 50.9%; in the assay on K-562 leukemia, 9.64% (active); in the assay with MDA-MB-231 breast, 41.6%. The growth with RXF 393 renal is 77.7%; in the assay with SF-268 CNS, 29.6%; with SF-295 CNS, 38.9%; in the assay with SF-539 CNS, 57.9%; in the assay with UACC-257 melanoma it was 64.2%; in the assay with M14 melanoma, 52.1%.
Turning to `COc1ccc2c(c1)/C(=C/c1c(-c3cc(OC)c(OC)c(OC)c3)nc3sccn13)C(=O)N2`, the growth in the assay with NCI-H23 lung is 99.1%; in the assay with NCI-H226 lung, 97%; in the assay with NCI-H322M lung it was 92.3%; with NCI-H460 lung, 108%; in the assay on HOP-92 NSCLC, 31.7%; in the assay with NCI-H522 lung, 86.5%. Further, the growth was 110% in the assay with A549/ATCC NSCLC; 95.7% with 786-0 renal; 107% in the assay with COLO 205 colon; 88% in the assay with DU-145 prostate; 87.3% in the assay with K-562 leukemia; 66.1% in the assay with MDA-MB-231 breast. For the same molecule, the growth was 82.4% in the assay on RXF 393 renal; 107% in the assay on SF-268 CNS; 93.2% with SF-295 CNS; 91.9% with SF-539 CNS; 101% with UACC-257 melanoma.
As to `C/C(=N\Nc1ccc(Cl)cn1)c1ccccn1`, the growth in the assay with NCI-H23 lung is 11.6%; in the assay on NCI-H226 lung it was -8.37% (active); with NCI-H322M lung it was 9.31% (active); in the assay on NCI-H460 lung, 0.782% (active); in the assay with HOP-92 NSCLC, 29%; in the assay with NCI-H522 lung, 6.6% (active). The growth with A549/ATCC NSCLC was 6.73% (active); in the assay on 786-0 renal, 8.74% (active); in the assay with COLO 205 colon it was 9.59% (active); with DU-145 prostate, 18.2%; with K-562 leukemia, 5.63% (active); in the assay on MALME-3M melanoma it was 2.78% (active). Also, the growth with MDA-MB-231 breast is 31%; with RXF 393 renal, 19.4%; in the assay with SF-268 CNS, 11.9%; in the assay on SF-295 CNS, -1.75% (active); in the assay on SF-539 CNS, -14% (active); with UACC-257 melanoma, -11.4% (active). The growth in the assay on M14 melanoma was 2.33% (active).
Consider `COc1ccc2oc(=O)cc(CN3C(=O)S/C(=C\c4ccc(Cl)cc4)C3=O)c2c1`, for which the growth in the assay with NCI-H23 lung is 90.9%; in the assay with NCI-H226 lung, 92.3%; in the assay on NCI-H322M lung, 104%; in the assay on NCI-H460 lung, 102%; with HOP-92 NSCLC, 86.5%; in the assay with NCI-H522 lung, 79.6%. Further, the growth in the assay on A549/ATCC NSCLC is 97.9%; in the assay with 786-0 renal, 93.1%; in the assay with COLO 205 colon, 136%; with DU-145 prostate, 96.5%; in the assay with K-562 leukemia, 64.1%; with MDA-MB-231 breast it was 108%. For the same molecule, the growth is 116% with RXF 393 renal; 92.2% in the assay on SF-268 CNS; 92% with SF-295 CNS; 99.6% in the assay with SF-539 CNS; 103% with UACC-257 melanoma; 96.2% in the assay with M14 melanoma.
For `COc1cccc2c1nc1cccc(OC)c1[n+]2[O-]`, the growth is 9.62% (active) in the assay on NCI-H23 lung; 71.2% in the assay with NCI-H226 lung; 78.6% in the assay with NCI-H322M lung; 14.1% in the assay with NCI-H460 lung; 31.4% in the assay on HOP-92 NSCLC; 20.2% with NCI-H522 lung. Moreover, the growth with A549/ATCC NSCLC was 36.8%; in the assay on 786-0 renal it was 32.5%; in the assay on COLO 205 colon, 77.9%; with DU-145 prostate, 13.8%; with K-562 leukemia, 39.8%; in the assay on MALME-3M melanoma, 16.4%. Also, the growth in the assay with MDA-MB-231 breast is 78.5%; with RXF 393 renal, -39.6% (active); with SF-268 CNS it was 36.9%; in the assay on SF-295 CNS it was 36.7%; in the assay with SF-539 CNS it was 25.2%; in the assay with UACC-257 melanoma, 58.2%. The growth in the assay on M14 melanoma was -3.49% (active).

The values above are taken from PubChem BioAssay (NCI).
